Reference: the supplement of paper PMC11732987, “Enantioselective OTUD7B fragment discovery through chemoproteomics screening and high-throughput optimisation” (Communications Chemistry, 2025)
A number with no mark means an inactive call.

How the values were obtained:
Test in all cases: log2 ratio of Biotin-Ahx-Ub-VS probe labelling (fragment/DMSO); higher = less target engagement (more negative = stronger competition), active = hit call of the paper (q ≤ 0.05, log2 ratio ≤ -1)
Details in all cases: compound concentration: 200 uM; treatment time: 3 h
OTUD6B = molecular target: T1, OTUD6B (UniProt Q8N6M0)
T1 sequence (whole entry): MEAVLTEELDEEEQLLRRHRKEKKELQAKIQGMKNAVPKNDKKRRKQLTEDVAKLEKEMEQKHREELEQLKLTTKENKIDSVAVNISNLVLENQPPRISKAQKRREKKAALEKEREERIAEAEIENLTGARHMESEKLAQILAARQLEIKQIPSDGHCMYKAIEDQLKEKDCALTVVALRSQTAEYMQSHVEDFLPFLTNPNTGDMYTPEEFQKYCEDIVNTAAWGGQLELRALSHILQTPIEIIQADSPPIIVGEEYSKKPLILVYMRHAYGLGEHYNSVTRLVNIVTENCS
Outline: (§1)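 Labelling with Biotin-Ahx-Ub-VS (0.5 µM final, 1 h) followed a 3 h triplicate treatment of HEK293T lysate (495 µg per sample, Tris/CHAPS/IGEPAL buffer with protease inhibitors) with fragment at 200 µM or vehicle. Labelled DUBs were NeutrAvidin-enriched, digested with LysC and trypsin, and run by diaPASEF LC-MS/MS. The values, average log2 fragment/vehicle ratios by unpaired t-test, come from global-median-normalised Spectronaut label-free quantities. Proteins with ≥2 unique peptides were used.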

OTUD7B = molecular target: T2, OTUD7B (UniProt Q6GQQ9)
T2 sequence (whole entry): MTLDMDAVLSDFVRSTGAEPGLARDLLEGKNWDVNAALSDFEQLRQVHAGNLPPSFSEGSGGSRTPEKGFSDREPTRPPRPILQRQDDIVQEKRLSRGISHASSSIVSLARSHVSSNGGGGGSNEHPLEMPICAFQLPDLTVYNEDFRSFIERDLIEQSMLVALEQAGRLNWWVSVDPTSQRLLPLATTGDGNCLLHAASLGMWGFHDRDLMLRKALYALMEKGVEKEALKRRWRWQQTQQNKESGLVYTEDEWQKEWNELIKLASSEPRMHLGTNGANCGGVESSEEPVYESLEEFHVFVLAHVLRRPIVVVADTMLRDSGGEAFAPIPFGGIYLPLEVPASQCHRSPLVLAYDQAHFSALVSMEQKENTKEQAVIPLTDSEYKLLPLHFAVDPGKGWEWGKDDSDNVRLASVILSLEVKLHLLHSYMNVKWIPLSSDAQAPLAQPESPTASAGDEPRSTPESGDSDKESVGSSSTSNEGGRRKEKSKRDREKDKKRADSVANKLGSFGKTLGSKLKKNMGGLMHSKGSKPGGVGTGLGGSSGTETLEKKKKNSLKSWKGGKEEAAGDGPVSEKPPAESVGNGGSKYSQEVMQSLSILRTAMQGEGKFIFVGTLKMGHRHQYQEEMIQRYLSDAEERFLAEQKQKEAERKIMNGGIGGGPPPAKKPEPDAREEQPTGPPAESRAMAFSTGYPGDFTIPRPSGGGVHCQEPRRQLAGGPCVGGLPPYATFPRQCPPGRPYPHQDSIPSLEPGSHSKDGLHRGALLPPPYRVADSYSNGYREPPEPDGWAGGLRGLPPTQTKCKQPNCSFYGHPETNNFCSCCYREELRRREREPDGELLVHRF
Outline: as §1

PRPF8 = PRPF8 (UniProt Q6P2Q9)
Outline: as §1

PSMD7 = molecular target: T3, PSMD7 (UniProt P51665)
T3 sequence (whole entry): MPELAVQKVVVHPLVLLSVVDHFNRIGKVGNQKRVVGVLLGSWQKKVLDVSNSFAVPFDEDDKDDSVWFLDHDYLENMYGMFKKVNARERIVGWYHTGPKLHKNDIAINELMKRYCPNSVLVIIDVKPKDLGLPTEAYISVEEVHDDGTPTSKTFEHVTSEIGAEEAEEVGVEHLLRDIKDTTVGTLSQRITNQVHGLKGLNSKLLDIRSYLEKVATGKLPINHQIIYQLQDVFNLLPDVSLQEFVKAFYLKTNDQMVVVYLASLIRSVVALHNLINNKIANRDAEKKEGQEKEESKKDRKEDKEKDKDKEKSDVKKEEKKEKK
Outline: as §1

UCHL1 = UCHL1 (UniProt P09936)
Outline: as §1

UCHL3 = molecular target: T4, UCHL3 (UniProt P15374)
T4 sequence (whole entry): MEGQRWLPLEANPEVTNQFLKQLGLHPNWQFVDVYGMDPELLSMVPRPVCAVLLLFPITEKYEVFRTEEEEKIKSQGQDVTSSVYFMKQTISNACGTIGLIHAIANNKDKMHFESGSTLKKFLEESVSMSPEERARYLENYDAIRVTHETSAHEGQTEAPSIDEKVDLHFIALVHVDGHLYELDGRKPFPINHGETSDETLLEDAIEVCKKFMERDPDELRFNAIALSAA
Outline: as §1

UCHL5 = molecular target: T5, UCHL5 (UniProt Q9Y5K5)
T5 sequence (whole entry): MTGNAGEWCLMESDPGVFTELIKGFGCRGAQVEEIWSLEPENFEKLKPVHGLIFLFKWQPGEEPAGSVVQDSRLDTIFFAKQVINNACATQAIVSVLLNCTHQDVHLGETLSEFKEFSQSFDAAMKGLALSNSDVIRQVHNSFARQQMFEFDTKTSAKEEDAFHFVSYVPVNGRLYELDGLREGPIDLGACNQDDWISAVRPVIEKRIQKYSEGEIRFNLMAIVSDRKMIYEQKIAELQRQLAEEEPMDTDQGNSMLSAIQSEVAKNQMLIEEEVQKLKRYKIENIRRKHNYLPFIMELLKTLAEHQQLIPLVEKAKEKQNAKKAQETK
Outline: as §1

USP10 = USP10 (UniProt Q14694)
Outline: as §1

USP15 = molecular target: T6, USP15 (UniProt Q9Y4E8)
T6 sequence (whole entry): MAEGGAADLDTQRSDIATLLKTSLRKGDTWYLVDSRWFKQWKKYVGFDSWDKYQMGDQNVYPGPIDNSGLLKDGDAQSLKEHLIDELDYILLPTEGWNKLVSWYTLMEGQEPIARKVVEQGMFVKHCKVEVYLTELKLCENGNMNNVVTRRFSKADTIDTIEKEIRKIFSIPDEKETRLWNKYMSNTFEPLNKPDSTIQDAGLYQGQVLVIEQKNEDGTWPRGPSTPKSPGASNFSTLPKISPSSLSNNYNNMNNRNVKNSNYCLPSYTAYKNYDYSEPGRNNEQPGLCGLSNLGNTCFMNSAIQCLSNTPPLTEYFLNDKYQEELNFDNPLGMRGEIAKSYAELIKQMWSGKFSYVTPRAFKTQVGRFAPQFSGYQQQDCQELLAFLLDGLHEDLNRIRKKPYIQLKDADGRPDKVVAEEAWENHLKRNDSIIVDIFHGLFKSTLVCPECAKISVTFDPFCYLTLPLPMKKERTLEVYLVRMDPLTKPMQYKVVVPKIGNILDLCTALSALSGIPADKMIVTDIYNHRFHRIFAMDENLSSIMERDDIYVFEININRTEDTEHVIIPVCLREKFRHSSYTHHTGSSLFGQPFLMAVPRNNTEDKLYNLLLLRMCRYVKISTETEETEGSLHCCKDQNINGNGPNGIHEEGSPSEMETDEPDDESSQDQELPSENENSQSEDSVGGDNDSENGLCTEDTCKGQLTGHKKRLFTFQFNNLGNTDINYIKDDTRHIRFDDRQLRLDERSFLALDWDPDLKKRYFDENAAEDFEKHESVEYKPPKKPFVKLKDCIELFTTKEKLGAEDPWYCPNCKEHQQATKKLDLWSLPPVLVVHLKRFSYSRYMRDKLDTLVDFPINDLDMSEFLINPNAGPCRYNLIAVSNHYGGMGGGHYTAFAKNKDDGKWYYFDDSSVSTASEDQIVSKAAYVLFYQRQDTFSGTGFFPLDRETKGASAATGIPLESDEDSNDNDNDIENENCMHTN
Outline: as §1

USP16 = USP16 (UniProt Q9Y5T5)
Outline: as §1

Sequence of USP16 (Q9Y5T5 whole entry, looked up): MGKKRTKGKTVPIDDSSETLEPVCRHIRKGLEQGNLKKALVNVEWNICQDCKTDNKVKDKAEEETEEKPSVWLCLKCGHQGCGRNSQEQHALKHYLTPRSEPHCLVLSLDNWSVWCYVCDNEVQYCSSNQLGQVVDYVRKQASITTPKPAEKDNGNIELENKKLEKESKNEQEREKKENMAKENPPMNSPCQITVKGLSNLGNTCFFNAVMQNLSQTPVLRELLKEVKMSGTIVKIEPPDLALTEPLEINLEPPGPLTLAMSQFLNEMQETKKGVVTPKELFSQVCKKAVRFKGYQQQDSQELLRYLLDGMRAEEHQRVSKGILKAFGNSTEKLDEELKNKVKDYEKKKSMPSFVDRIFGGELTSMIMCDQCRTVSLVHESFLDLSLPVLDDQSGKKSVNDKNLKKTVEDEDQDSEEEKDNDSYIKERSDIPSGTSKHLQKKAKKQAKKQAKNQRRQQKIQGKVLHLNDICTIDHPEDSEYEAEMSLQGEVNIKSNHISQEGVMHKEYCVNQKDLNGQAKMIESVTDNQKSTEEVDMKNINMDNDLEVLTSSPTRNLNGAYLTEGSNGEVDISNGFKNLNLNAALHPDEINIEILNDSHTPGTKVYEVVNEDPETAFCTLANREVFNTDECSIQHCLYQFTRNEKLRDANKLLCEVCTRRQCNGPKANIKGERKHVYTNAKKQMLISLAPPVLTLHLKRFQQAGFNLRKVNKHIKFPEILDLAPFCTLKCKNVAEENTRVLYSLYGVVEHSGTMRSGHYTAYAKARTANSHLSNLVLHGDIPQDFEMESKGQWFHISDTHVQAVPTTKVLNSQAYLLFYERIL
Sequence of UCHL1 (P09936 whole entry, looked up): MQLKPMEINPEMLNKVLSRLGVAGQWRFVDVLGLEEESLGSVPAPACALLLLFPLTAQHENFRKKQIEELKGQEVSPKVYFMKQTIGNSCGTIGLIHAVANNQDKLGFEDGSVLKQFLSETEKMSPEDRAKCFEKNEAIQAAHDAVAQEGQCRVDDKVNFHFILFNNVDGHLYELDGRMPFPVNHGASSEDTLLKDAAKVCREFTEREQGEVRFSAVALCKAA
Sequence of USP10 (Q14694 whole entry): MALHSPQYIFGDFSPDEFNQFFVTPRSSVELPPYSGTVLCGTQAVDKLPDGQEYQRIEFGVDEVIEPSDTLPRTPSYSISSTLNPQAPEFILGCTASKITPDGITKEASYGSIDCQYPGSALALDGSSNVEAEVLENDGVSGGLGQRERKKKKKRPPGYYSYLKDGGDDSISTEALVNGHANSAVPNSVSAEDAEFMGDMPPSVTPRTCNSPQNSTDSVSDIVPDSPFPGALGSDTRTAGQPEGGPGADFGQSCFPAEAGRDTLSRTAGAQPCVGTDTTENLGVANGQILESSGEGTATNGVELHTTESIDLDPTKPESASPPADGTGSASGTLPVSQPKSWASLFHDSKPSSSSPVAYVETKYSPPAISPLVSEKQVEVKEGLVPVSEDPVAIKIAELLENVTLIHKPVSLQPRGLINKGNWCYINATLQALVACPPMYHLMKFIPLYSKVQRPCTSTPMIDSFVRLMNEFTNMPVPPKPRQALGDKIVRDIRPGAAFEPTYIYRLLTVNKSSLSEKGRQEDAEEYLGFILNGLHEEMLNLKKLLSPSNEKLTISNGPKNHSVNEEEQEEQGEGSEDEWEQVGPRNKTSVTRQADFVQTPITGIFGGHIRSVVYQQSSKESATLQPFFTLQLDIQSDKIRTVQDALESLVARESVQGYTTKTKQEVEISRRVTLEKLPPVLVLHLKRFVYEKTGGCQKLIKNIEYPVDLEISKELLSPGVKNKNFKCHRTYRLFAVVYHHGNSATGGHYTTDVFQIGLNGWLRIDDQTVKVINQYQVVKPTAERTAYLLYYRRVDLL

Structure (SMILES) | log2 ratio of Biotin-Ahx-Ub-VS probe labelling (OTUD6B) | log2 ratio of Biotin-Ahx-Ub-VS probe labelling (OTUD7B) | log2 ratio of Biotin-Ahx-Ub-VS probe labelling (PRPF8) | log2 ratio of Biotin-Ahx-Ub-VS probe labelling (PSMD7) | log2 ratio of Biotin-Ahx-Ub-VS probe labelling (UCHL1) | log2 ratio of Biotin-Ahx-Ub-VS probe labelling (UCHL3) | log2 ratio of Biotin-Ahx-Ub-VS probe labelling (UCHL5) | log2 ratio of Biotin-Ahx-Ub-VS probe labelling (USP10) | log2 ratio of Biotin-Ahx-Ub-VS probe labelling (USP15) | log2 ratio of Biotin-Ahx-Ub-VS probe labelling (USP16)
Cl.O=C(CCl)N1CC(c2ccc(Br)cn2)C1 | -0.116 | -1.18 (active) | 0.0941 | -0.394 | -1.41 (active) | -0.211 | -0.254 | -0.0353 | -0.409 | -0.253
CCN(C(=O)CCl)C1CCCCC1 | -0.00402 | -0.011 | -0.0683 | 0.00413 | -0.999 | 0.576 | 0.0144 | -0.185 | -0.0855 | 0.0695
CC1CN(c2ccc(NC(=O)CCl)cc2)CC(C)O1 (stereo not given) | -0.241 | -0.313 | 0.0099 | -0.00447 | -1.48 (active) | 0.00853 | -0.366 | -0.118 | -0.153 | -0.987
N#Cc1ccccc1N1CCN(C(=O)CCl)CC1 | -0.533 | -0.626 | -0.322 | -0.0914 | -2.04 (active) | -0.341 | -0.894 | -0.051 | -0.781 | -0.37
CCC1c2ccsc2CCN1C(=O)CCl (stereo not given) | -0.158 | -0.505 | 0.237 | -0.0765 | -1.35 (active) | -0.00293 | -0.25 | -0.134 | -0.298 | -0.5
